A number with no mark means an inactive call. Calls of active or inactive are those of the source.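 How the source made its calls, unless noted: active means inhibition above 50%; inactive means the rest.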

One experiment is described as follows: antimalarial activity against Dd2 strain (AID 2302;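 active means growth inhibition above 50% at the single 2 µM test dose, taken to imply half-maximal potency below 2 µM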;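 further: 0% = DMSO untreated growth and 100% = chloroquine plus artemisinin killed control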). As to conditions: P. falciparum Dd2 in RBCs, LDH growth readout, 72 h; at 2 µM; stronger effect = higher value.
Consider `CCCCCCN1CCC(NCc2ccc(OCCN3CCCC3)cc2)CC1`, for which the growth inhibition was 93% (active).
Turning to `Cc1cccc(CN2CCC(C(=O)Nc3ccc(-c4nc5ccccc5[nH]4)cc3)CC2)n1`, the growth inhibition was 3%.
Same read-out and setting: the figure for `CC(C)c1ccc(N(CC(=O)N/N=C/c2ccc(C(F)(F)F)cc2)S(=O)(=O)c2ccc(C(F)(F)F)cc2)cc1` is 44%.
The same measure, in the same setting: with `COc1ccc2nc(-c3cc(-c4ccc(NC(=O)C(C)C)cc4)cnc3N)[nH]c2c1` the figure was 47%.
On to `O=C(NCCCCN1CCC(c2ccc(Br)cc2)CC1)c1ccc(NC(=O)c2ccc(Cl)cc2)cc1`, for which the growth inhibition is 86% (active).
Regarding `O=S(=O)(NCCN1CCCC1)c1cccc(-c2cccc(CNCc3ccsc3)c2)c1`, the growth inhibition is 55% (active).
The same measure, in the same setting: the figure for `CCc1cn2c3c(cc(C(=O)N[C@@H](Cc4ccccc4)[C@H](O)CNC4CCOCC4)cc13)N(C)S(=O)(=O)C2` is 98% (active).
For `COc1ccc(CNCc2ccc(-c3ccc(-c4nc5ccc(C(F)(F)F)cc5[nH]4)s3)cc2)cc1`, the growth inhibition was 98% (active).
The same measure, in the same setting: with `COc1ccc(-c2nc(NC(=O)Cc3ccc4c(c3)OCCO4)sc2C)cc1` the figure was 99% (active); with `COC(=O)c1ccc2nc(-c3ccc(/C=C/C(=O)NCc4ccc(Cl)c(Cl)c4)cc3)[nH]c2c1`, 3%; with `N#Cc1cccc(Nc2nccc(NCC(O)c3cccc(C(F)(F)F)c3)n2)c1` (stereo not drawn), 84% (active).
On to `COc1cc(-c2nc(-c3ccccc3)c(-c3ccccc3)[nH]2)cc(OC)c1O`, for which the growth inhibition was 90% (active).
Same read-out and setting: the figure for `N#Cc1cc(C(=O)c2cc(Cl)ccc2O)cn(-c2cccc(C(F)(F)F)c2)c1=O` is 7%; for `CC(C)CC1c2[nH]c3ccccc3c2CCN1C(=O)CCc1ccccc1` (stereo not drawn) it is 82% (active); for `CCNC(C)(C)CN(Cc1ccc(-c2ccc(C(F)(F)F)cc2)cc1)C(=O)Cn1c(CCc2cccc(F)c2F)nc(=O)c2ccccc21` it is 70% (active).
The same measure, in the same setting: with `Cc1cc(N[C@@H](CC(C)C)C(=O)NCCc2ccccc2)nc(Nc2ccccc2)n1` the figure was 38%; with `O=C(Nc1ccc(N2CCN(Cc3ccccc3)CC2)cc1)c1cccs1`, 86% (active); with `CCOC(=O)c1c(C)n(-c2ccc(Cl)cc2)c2ccc(OC(=O)C=Cc3ccccc3)cc12`, 92% (active).
On to `Cc1cccc2[nH]c(-c3ccc(-c4cccc(NC(=O)CCc5cnc[nH]5)c4)cc3)nc12`, for which the growth inhibition was 14%.
As for `Cc1ccc(-c2nc3ccc(C(=O)NC4CCN(Cc5ccccc5)CC4)cc3[nH]2)cc1`, the growth inhibition was 53% (active).
On the same count and under the same terms, with `COc1ccc2nc(C)cc(N/N=C/C=C/c3ccccc3)c2c1` the figure was 100% (active); with `CC(=O)Nc1ccc(OCCCCN(Cc2ccccc2OC(F)(F)F)c2ccc(C(F)(F)F)c(C#N)c2)c(Cl)c1`, 96% (active).
For `Cc1ccc(Nc2nc(C)cc(NCc3ccc(-n4ccnc4)cc3)n2)cc1`, the growth inhibition was 100% (active).
Same read-out and setting: the figure for `CCc1sc(N2CCN(C)CC2)nc1C(=O)NCCc1ccc(Cl)c(Cl)c1` is 49%; for `COc1cc2nc(C)nc(Nc3cccc(Br)c3)c2cc1OC` it is 82% (active).
Regarding `Oc1ccc(CCNc2nc(NCc3cccc(-c4cc(C(F)(F)F)ccc4Cl)c3)nc(N3CCNCC3)n2)cc1`, the growth inhibition was 8%.
On the same count and under the same terms, the figure for `CC1(C)N=C(N)N=C(N)N1OCOc1ccc(Cl)cc1` is 96% (active); for `O=C(/C=C/c1ccc(Cl)c(Cl)c1)NCCCCCN1CCCN(C(=O)Nc2ccc(C(F)(F)F)cc2)CC1` it is 7%; for `N#Cc1cccc(NC(=O)Nc2ccc3c(c2)CN(Cc2c[nH]c4ncccc24)C3)c1` it is 12%.
Still for that read-out and setting: the figure for `COC(=O)CNC(c1ccccc1)c1cc(Br)ccc1NC(=O)c1ccccc1Br` (stereo not drawn) is 77% (active).
The same measure, in the same setting: the figure for `Nc1nc(N)c2c(ccc3c2ccn3CCCC2CCCNC2)n1` (stereo not drawn) is 55% (active); for `COc1ccc(C(=O)Nc2ccc(-c3ccc([N+](=O)[O-])cc3)cc2)cc1CCCN(C)C` it is 9%; for `Cn1c(-c2ccccc2)cc2c3c(N)nc(N)nc3ccc21` it is 30%.
For the compound `Fc1cccc(CNc2ncc(-c3ccsc3)c(-c3nccs3)n2)c1`, the growth inhibition was 85% (active).
In the case of `c1ccc(Oc2ccc(Nc3ccnc4cc(-c5cccc(CNCCN6CCOCC6)c5)ccc34)cc2)cc1`, the growth inhibition was 98% (active).
On the same count and under the same terms, with `CCOc1ccc(C(C)NC(=O)c2cc(Cl)ccc2OC)cc1OCC` (stereo not drawn) the figure was 99% (active); with `CN1CCCC(CN2CCN(Cc3ccc(-c4ccc(-c5nc6ccccc6[nH]5)s4)cc3)CC2)C1` (stereo not drawn), 100% (active).
On the same count and under the same terms, the figure for `N#Cc1ccc(N(CCOc2ccc(Cl)cc2)Cc2ccccc2C(F)(F)F)cc1C(F)(F)F` is 64% (active); for `Cc1cc(NC2CCCC2)nc(Nc2ccccc2F)n1` it is 53% (active).

A short description of the next experiment: human hepatoma cell viability loss – ATP luminescence, cytotoxicity control for P. falciparum antimalarial project, primary screen (AID 2303).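 Further: 0% = DMSO wells and 100% = digitonin-killed cells.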 As to conditions: HepG2 viability, 24-48 h, at 10 µM, stronger effect = higher value.
What is called inhibition is the relative decrease from the control value, in per cent. For the compound `CCCCCCN1CCC(NCc2ccc(OCCN3CCCC3)cc2)CC1`, the inhibition was 23%.
`Cc1cccc(CN2CCC(C(=O)Nc3ccc(-c4nc5ccccc5[nH]4)cc3)CC2)n1`: the inhibition is -9%.
The same measure, in the same setting: with `CC(C)c1ccc(N(CC(=O)N/N=C/c2ccc(C(F)(F)F)cc2)S(=O)(=O)c2ccc(C(F)(F)F)cc2)cc1` the figure was 2%; with `COc1ccc2nc(-c3cc(-c4ccc(NC(=O)C(C)C)cc4)cnc3N)[nH]c2c1`, 43%; with `O=C(NCCCCN1CCC(c2ccc(Br)cc2)CC1)c1ccc(NC(=O)c2ccc(Cl)cc2)cc1`, 17%.
Still for that read-out and setting: with `O=S(=O)(NCCN1CCCC1)c1cccc(-c2cccc(CNCc3ccsc3)c2)c1` the figure was 69% (active).
Still for that read-out and setting: with `CCc1cn2c3c(cc(C(=O)N[C@@H](Cc4ccccc4)[C@H](O)CNC4CCOCC4)cc13)N(C)S(=O)(=O)C2` the figure was 13%; with `COc1ccc(CNCc2ccc(-c3ccc(-c4nc5ccc(C(F)(F)F)cc5[nH]4)s3)cc2)cc1`, 38%; with `COc1ccc(-c2nc(NC(=O)Cc3ccc4c(c3)OCCO4)sc2C)cc1`, 0%.
Consider `COC(=O)c1ccc2nc(-c3ccc(/C=C/C(=O)NCc4ccc(Cl)c(Cl)c4)cc3)[nH]c2c1`, for which the inhibition is 13%.
Still for that read-out and setting: the figure for `N#Cc1cccc(Nc2nccc(NCC(O)c3cccc(C(F)(F)F)c3)n2)c1` (stereo not drawn) is 4%; for `COc1cc(-c2nc(-c3ccccc3)c(-c3ccccc3)[nH]2)cc(OC)c1O` it is 5%.
In the case of `N#Cc1cc(C(=O)c2cc(Cl)ccc2O)cn(-c2cccc(C(F)(F)F)c2)c1=O`, the inhibition is -1%.
As for `CC(C)CC1c2[nH]c3ccccc3c2CCN1C(=O)CCc1ccccc1` (stereo not drawn), the inhibition was -13%.
As to `CCNC(C)(C)CN(Cc1ccc(-c2ccc(C(F)(F)F)cc2)cc1)C(=O)Cn1c(CCc2cccc(F)c2F)nc(=O)c2ccccc21`, the inhibition was 47%.
Turning to `Cc1cc(N[C@@H](CC(C)C)C(=O)NCCc2ccccc2)nc(Nc2ccccc2)n1`, the inhibition was 1%.
On the same count and under the same terms, the figure for `O=C(Nc1ccc(N2CCN(Cc3ccccc3)CC2)cc1)c1cccs1` is -1%; for `CCOC(=O)c1c(C)n(-c2ccc(Cl)cc2)c2ccc(OC(=O)C=Cc3ccccc3)cc12` it is 3%; for `Cc1cccc2[nH]c(-c3ccc(-c4cccc(NC(=O)CCc5cnc[nH]5)c4)cc3)nc12` it is 13%.
Same read-out and setting: the figure for `Cc1ccc(-c2nc3ccc(C(=O)NC4CCN(Cc5ccccc5)CC4)cc3[nH]2)cc1` is 20%; for `COc1ccc2nc(C)cc(N/N=C/C=C/c3ccccc3)c2c1` it is 27%.
Same read-out and setting: the figure for `CC(=O)Nc1ccc(OCCCCN(Cc2ccccc2OC(F)(F)F)c2ccc(C(F)(F)F)c(C#N)c2)c(Cl)c1` is 11%; for `Cc1ccc(Nc2nc(C)cc(NCc3ccc(-n4ccnc4)cc3)n2)cc1` it is 33%.
For `CCc1sc(N2CCN(C)CC2)nc1C(=O)NCCc1ccc(Cl)c(Cl)c1`, the inhibition is 5%.
On the same count and under the same terms, with `COc1cc2nc(C)nc(Nc3cccc(Br)c3)c2cc1OC` the figure was 0%; with `Oc1ccc(CCNc2nc(NCc3cccc(-c4cc(C(F)(F)F)ccc4Cl)c3)nc(N3CCNCC3)n2)cc1`, 33%; with `CC1(C)N=C(N)N=C(N)N1OCOc1ccc(Cl)cc1`, 68% (active).
For `O=C(/C=C/c1ccc(Cl)c(Cl)c1)NCCCCCN1CCCN(C(=O)Nc2ccc(C(F)(F)F)cc2)CC1`, the inhibition was 31%.
The same measure, in the same setting: the figure for `N#Cc1cccc(NC(=O)Nc2ccc3c(c2)CN(Cc2c[nH]c4ncccc24)C3)c1` is 0%.
The same measure, in the same setting: with `COC(=O)CNC(c1ccccc1)c1cc(Br)ccc1NC(=O)c1ccccc1Br` (stereo not drawn) the figure was 10%; with `Nc1nc(N)c2c(ccc3c2ccn3CCCC2CCCNC2)n1` (stereo not drawn), 67% (active); with `COc1ccc(C(=O)Nc2ccc(-c3ccc([N+](=O)[O-])cc3)cc2)cc1CCCN(C)C`, 20%.
With `Cn1c(-c2ccccc2)cc2c3c(N)nc(N)nc3ccc21`, the inhibition was 27%.
Same read-out and setting: with `Fc1cccc(CNc2ncc(-c3ccsc3)c(-c3nccs3)n2)c1` the figure was 15%; with `c1ccc(Oc2ccc(Nc3ccnc4cc(-c5cccc(CNCCN6CCOCC6)c5)ccc34)cc2)cc1`, 12%; with `CCOc1ccc(C(C)NC(=O)c2cc(Cl)ccc2OC)cc1OCC` (stereo not drawn), -1%.
On the same count and under the same terms, with `CN1CCCC(CN2CCN(Cc3ccc(-c4ccc(-c5nc6ccccc6[nH]5)s4)cc3)CC2)C1` (stereo not drawn) the figure was 57% (active).
As for `N#Cc1ccc(N(CCOc2ccc(Cl)cc2)Cc2ccccc2C(F)(F)F)cc1C(F)(F)F`, the inhibition is 3%.
Still for that read-out and setting: the figure for `Cc1cc(NC2CCCC2)nc(Nc2ccccc2F)n1` is 24%.

The values are drawn from PubChem BioAssay.
